# Measurements as given in PubChem BioAssay AID1259422 (The Scripps Research Institute Molecular Screening Center, 2018).
# About 9,300 (1.5%) of roughly 640,000 compounds were called active. Many of the other results were omitted from the sample, so actives are more common in it than they were. A number with no mark means an inactive call. Rule as the data show it: active = inhibition above about 32%; inactive = the rest.
# Assay: TEAD-YAP interaction inhibition, primary screen, TEAD-YAP interaction inhibitor project, luminescence, HEK-TIYL cells (AID 1259422);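 also: 0% = median of test compound wells and 100% = reference inhibitor wells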
# Settings: TEAD-Gal4/YAP UAS-luciferase luminescence, at 9.12 µM, active compounds read high
row,SMILES,inhibition
1,Cc1ccc(-n2ncc3c(N4CCN(C)CC4)ncnc32)c(C)c1,-7.59%
2,CC[n+]1c(/C=C/c2ccc(N(C)C)cc2)oc2ccccc21,1.32%
3,CCCOCCOC(=O)c1[nH]c2c(c1C)C(=O)CC(c1ccc(OC)cc1)C2 (stereo unspecified),-2.72%
4,Cc1ccc(C(C)C)c(OC(=O)c2cc(-c3ccc(Cl)cc3)nc3ccc(C)cc23)c1,-8.87%
5,CCOC(=O)N/N=C/c1ccc(OS(=O)(=O)c2ccc(C)cc2)c(OC)c1,3.61%
6,CCN(C(=O)COc1ccc(Cl)cc1)c1nnc(-c2cccnc2)s1,-11.5%
7,COc1ccc(Nc2c(-c3ccccc3O)nc3cnccn23)cc1,-0.84%
8,COCCNC(=O)c1cc2nc(-c3cccs3)cc(C(F)(F)F)n2n1,8.1%
9,O=C(NCCOc1ccccc1)c1cnc(NCCCN2CCCC2=O)s1,-45.5%
10,CCOc1cc(/C=C2/N=C(c3ccc(Cl)cc3)OC2=O)ccc1OCc1ccc(Cl)cc1,-7.55%
11,COc1ccc(C(=O)N/C(=C/c2ccc(Cl)cc2)C(N)=O)cc1,-2.4%
12,COc1cc(Nc2ccnc(Nc3ccncc3)n2)cc(OC)c1OC,3.91%
13,CCOc1ccc(NC(=O)/C(C#N)=C\c2ccc(O)cc2)cc1,-6.14%
14,CCOC(=O)C1=C(C)N=c2s/c(=C\c3ccc(-c4ccc([N+](=O)[O-])cc4)o3)c(=O)n2C1c1cccs1 (stereo unspecified),6.56%
15,Cc1sc2nc3n(c(=O)c2c1C)N=C(c1cccs1)CS3,50.3% (active)
16,Cn1c(SCC(=O)Nc2nnc(-c3ccccc3)s2)nnc1-c1ccccc1,-17.2%
17,CCC(C)NC(=O)c1ccc(S(=O)(=O)c2ccc(OC)cc2)c([N+](=O)[O-])c1 (stereo unspecified),32.4% (active)
18,COC(=O)C1=C(C)NC(=O)/C1=C\c1cccc(OCc2ccccc2)c1,-0.2%
19,O=C(c1c[nH]c(=O)n(-c2ccc(F)c(Cl)c2)c1=O)N1CCCc2ccccc21,38.2% (active)
20,COC(=O)c1c(NC(=O)C(C)N2C(=O)c3ccccc3C2=O)sc2c1CCCC2 (stereo unspecified),-8.49%
21,CS(=O)(=O)c1ncc(Cl)c(C(=O)Nc2ccc(Cl)c(C(F)(F)F)c2)n1,51% (active)
22,CCCC1(C2CCN(C(=O)c3ccc(F)c(F)c3)CC2)NC(=O)N(CC2CCCO2)C1=O (stereo unspecified),-9.71%
23,CCN(Cc1ccccc1)Cc1ccc([N+](=O)[O-])cc1,10.2%

row,SMILES,inhibition
1,Oc1ccc(CCNc2nc(Nc3ccncn3)nc3c2ncn3Cc2ccc(C(F)(F)F)cc2)cc1,-4.85%
2,CNC(=O)c1cc(F)ccc1Nc1cc(Nc2ccc3c(c2)CCC(=O)N3)ncc1C(F)(F)F,78.9% (active)
3,Cn1cc(-c2ccc3cnc(Nc4ccc(-n5cnc(N6CCOCC6)n5)cc4)nc3c2-c2cnn(C)c2)cn1,88.5% (active)
4,O=[N+]([O-])c1ccc2oc(-c3cccc(O)c3)nc2c1,73.9% (active)
5,COC(=O)/C=C1/C(=O)Nc2ccccc21,63.4% (active)
6,COc1cccc(CNC(=O)c2[nH]c3cc(-c4cn[nH]c4)ccc3c2CN(C)Cc2ccccc2)c1,-12.2%
7,Cc1ccccc1Nc1ncnc2nc[nH]c12,-0.78%
8,COc1ccc(-c2cnnn2-c2ccc(-c3csc(N)n3)cc2)cc1,9.88%
9,Cc1ccc(CCNC(=O)CCCNS(=O)(=O)c2ccc3c(c2)CCC(=O)N3)cc1,1.68%
10,O=C1OCC2=C1C(c1ccc([N+](=O)[O-])cc1)c1cc3c(cc1N2)OCO3 (stereo unspecified),51.2% (active)
11,O=C(Nc1ccc(-c2nc3cccnc3s2)cc1)C1CCCC1,51.9% (active)
12,CNC(=O)c1ccc(Cl)c([N+](=O)[O-])c1,8.77%
13,O=C(NCCc1ccc(O)cc1)c1csc(Nc2ccc3ncccc3c2)n1,-1.97%
14,CCN(CC)CCCNCc1ccc(F)cc1Cl,-3.24%
15,Cc1ccc(CNC(=O)C(=O)N/N=C/c2ccccc2I)cc1,-10.4%
16,O=C(Nc1ccc(-c2nc3ccccc3o2)cc1)c1ccc(Oc2ccccc2)cc1,-4.71%
17,CCOC(=O)C1CCN(C(=O)/C(=C/c2ccco2)NC(=O)c2ccc(C)c(C)c2)CC1,3.59%
18,CC(C)[C@@H](CO)Nc1ccc2ncc(-c3ccc(C#N)cc3)n2n1,29.7%
19,Clc1cc2nc3[nH]c4ccccc4c3nc2cc1Cl,-25.4%
20,CC12CC3(C)CC(O)(C1)CC(C(=O)c1ccccc1)(C2)C3,-1.77%
21,Cc1ccc(S(=O)(=O)Oc2ccc(Br)cc2C=O)cc1,31.9% (active)
22,COc1ccccc1N1C(=O)C2C(C(C)=O)=NN(c3cccc(Cl)c3)C2C1=O (stereo unspecified),2.39%
23,CCOC(=O)c1c(NC(=O)/C=C/C(=O)O)sc(C)c1C,28.1%

row,SMILES,inhibition
1,O=c1c2cc(Cl)ccc2[nH]c(=S)n1Cc1cccnc1,-1.08%
2,O=C(Nc1cccc(O)c1)c1ccc(C(=O)c2ccccc2)o1,56.8% (active)
3,COc1ccc(S(=O)(=O)Nc2ccc3oc(C)c(C(C)=O)c3c2)cc1,54.7% (active)
4,O=c1cc(-c2ccccc2)sc2ccc(Cl)cc12,-23.1%
5,Cc1ccc(C(=O)Nc2ncc(Cc3ccc(Cl)cc3)s2)o1,-24.8%
6,Nc1cccc(-c2nc(NCCO)c3ncn(-c4ccccc4)c3n2)c1,31.7%
7,Cc1ccc(NC(=O)c2ccc(C#N)cc2)c(C(=O)c2ccccc2)c1,4.87%
8,CCN(Cc1ccccc1)S(=O)(=O)c1ccc(F)c(C(=O)Nc2ccc(C)cc2)c1,-16.5%
9,O=C(NNS(=O)(=O)c1cccc(Cl)c1Cl)C12CC3CC(CC(C3)C1)C2,-2.41%
10,O=C(COc1coc(CN2CCN(c3ccccc3F)CC2)cc1=O)N1CCCCCC1,-0.51%
11,COc1ccc(OC)c(C2C=C(c3ccc(Br)cc3)Nc3ncnn32)c1 (stereo unspecified),3.26%
12,Cc1ccc(C(=O)N/N=C\c2ccc(-c3cccc(C(=O)O)c3)o2)cn1,-9%
13,Cc1cnnn1-c1ccc(Nc2nccc(-c3cc(C#N)cc(N4CCOCC4)c3)n2)cc1,1.73%
14,Cc1ccccc1-n1c(-c2ccc(Br)cc2)n[nH]c1=S,-9.56%
15,COCCn1nnnc1CN(Cc1ccco1)CC1CCCO1 (stereo unspecified),-5.83%
16,Cc1c(C(=O)N/N=C/c2cccc([N+](=O)[O-])c2)nnn1-c1nonc1N,-6.33%
17,COc1cccc(N2C(=O)C3C4C=CC(C5CC45)C3C2=O)c1 (stereo unspecified),-3.66%
18,COc1ccc(-n2nnnc2SCc2nc(N)nc(N3CCOCC3)n2)cc1,-11.4%
19,COC(=O)c1ccccc1NC1=C/C(=N/S(=O)(=O)c2ccccc2)c2ccccc2C1=O,5.16%
20,COc1ccc(C(=O)COC(=O)COc2ccccc2C#N)c(OC)c1,7.04%
21,CC1CC(=O)Nc2ccccc2N1C(=O)Cc1ccc(Cl)cc1 (stereo unspecified),-16.4%
22,COC(=O)c1ccccc1Nc1c(-c2ccc(C)c(C)c2)c(=O)c1=O,5.02%
23,OC1CCN(c2ccnc3c(-c4cccc(C(F)(F)F)c4)cnn23)CC1,10%

row,SMILES,inhibition
1,Cc1c(-n2c(-c3ccco3)nc3ccccc3c2=O)c(=O)n(-c2ccccc2)n1C,-10.7%
2,COC(=O)C1=C(C)N(C)C(=O)/C1=C\c1cc(C)n(-c2ccc(Br)cc2)c1C,-6.34%
3,CC1=C(C(=O)OCC2CCCO2)C(c2cccs2)C2=C(CC(c3cccs3)CC2=O)N1 (stereo unspecified),9.36%
4,CC(=O)Oc1ccc(C(=O)N(C(=O)c2ccc(OC(C)=O)cc2)c2cc(C)ccn2)cc1,47.4% (active)
5,Cc1nc(N)sc1-c1csc(Nc2ccc(O)cc2)n1,2.78%
6,CC1CN(CC(=O)NCc2cc(-c3ccccc3)on2)Cc2ccccc2O1 (stereo unspecified),-5.63%
7,COc1ccc(Nc2ncnc3c2cnn3-c2ccc(OC)cc2)cc1,-19.6%
8,CCOc1cc(C2C=C(c3cccc([N+](=O)[O-])c3)Nc3ncnn32)ccc1OC(F)F (stereo unspecified),-5.43%
9,CCCCCCCN1C(=O)c2c(Cl)c(Cl)c(Cl)c(Cl)c2C1=O,5.39%
10,CCCC(=O)Nc1ccccc1C(=O)O,-0.09%
11,COc1ccc(-c2cn3cc(C(=O)O)ccc3n2)cc1,15.8%
12,Cc1ccc(-c2cnn3c(NCCCN4CCOCC4)ccnc23)cc1C,10.5%
13,CC(=O)c1ccc(N2Cc3ccccc3C2)cc1,38.4% (active)
14,CC1CCCN(C(=O)CN2C(=O)c3ccccc3S2(=O)=O)C1 (stereo unspecified),32.8% (active)
15,O=C(Nc1nc2ccccc2s1)c1sc2ccccc2c1Cl,38.5% (active)
16,Cc1cc(C)c2c(NCc3ccccc3F)n[nH]c2n1,-16.5%
17,CC1CCN(c2cc(NCC(=O)O)c3c4c(onc24)-c2ccccc2C3=O)CC1,64% (active)
18,N#Cc1c(-c2ccc(F)cc2)cc(C2CC2)nc1SCCN1C(=O)c2ccccc2C1=O,7.65%
19,Nc1c(C(=O)c2ccc(Br)cc2)sc2nc3c(cc12)CCCC3,-11.1%
20,c1c2c(cc3sc(N4CCCCC4)nc13)OCCO2,80.9% (active)
21,CCOc1cc(C#N)ccc1OCC(=O)Nc1ccc(C)cc1C,15.8%
22,CN(C)CCNc1ccnc2c(-c3ccsc3)cnn12,-57.5%
